# Test results taken from ChEMBL document CHEMBL4513141, “CO-ADD screening of NIH (USA) - Clinical Collection” (2021).
# Entries with a potency or affinity are not part of this list.
# Tests used:
# [1] = tested on: Klebsiella pneumoniae; details: Concentration 20 uM; ASSAY_TEST Inhibition of Bacterial Growth; detection method Absorption (OD600); MEDIA CAMHB; plate type 384well; NBS; CORNING #3640; time 18 hr
# [2] = tested on: Candida albicans; details: 20 µM
# [3] = tested on: Cryptococcus neoformans; details: Concentration 20 uM; ASSAY_TEST Inhibition of Fungal Growth; detection method Resazurin; Absorption (OD600-OD570); plate type 384well; NBS; CORNING #3640
Structure (SMILES),Inhibition [1] [%],Inhibition [2] [%],Inhibition [3] [%]
Nc1nc(Cl)nc2c1ncn2[C@H]1C[C@H](O)[C@@H](CO)O1 [CLADRIBINE],16.3,1.93,-8.92
Cc1cccc(CCN2CCC(C(=O)c3ccc(NS(C)(=O)=O)cc3)CC2)n1.Cl.Cl,0.58,2.81,-8.23
NC(=O)N1c2ccccc2C=Cc2ccccc21 [CARBAMAZEPINE],5.59,4.45,-2.39
COC1=CC(=O)C[C@@H](C)[C@]12Oc1c(Cl)c(OC)cc(OC)c1C2=O [GRISEOFULVIN],11.08,3.42,-0.94
CN1C(C(=O)Nc2ccccn2)=C(O)c2ccccc2S1(=O)=O.O,9.7,7.55,-5.24
CN(C)c1nc(N(C)C)nc(N(C)C)n1 [ALTRETAMINE],4.59,4.65,-7.07
CC1(C)O[C@@H]2[C@@H](CO[C@@]3(COS(N)(=O)=O)OC(C)(C)O[C@@H]23)O1 [TOPIRAMATE],6.32,2.83,-6.94
CCN(CC)CCNC(=O)c1ccc(N)cc1.Cl [PROCAINAMIDE HYDROCHLORIDE],-3.79,0.33,3.84
CC(=O)O[C@]1(C(C)=O)CC[C@H]2[C@@H]3C[C@H](C)C4=CC(=O)CC[C@]4(C)[C@H]3CC[C@@]21C [MEDROXYPROGESTERONE ACETATE],17.28,4.88,-5.46
CN(C)CCCSc1ccccc1NC(=O)/C=C/c1ccccc1.Cl.O,18.81,2.74,-8.97
